Measurements reported in the supplement of paper PMC10849652.
The full data set covers some 8,800 targets. This sample favours those with a hit. About 0.5% of all pairs of compound and target were hits.

What was measured:
Experiment in all cases: log2 fold change, soluble protein after heating vs DMSO (PISA); higher = thermal stabilisation; K562 lysate, 10 uM; active = over 0.2 and 3.5 SD of the protein, either way, in both replicates (recomputed)
alvocidib = compound: CN1CC[C@H](c2c(O)cc(O)c3c(=O)cc(-c4ccccc4Cl)oc23)[C@H](O)C1 [alvocidib]
In short: (§1)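 Log-two fold change in thermal stability relative to solvent controls is reported from duplicates. For each sample, crude K562 extract from dounce-homogenised pellets in PBS pH 7.4 with 1 mM MgCl2, at 1 mg/mL protein, was treated with 10 μM compound for 30 min. Aliquots heated for 3 min across 48°C-58°C were pooled, brought to 0.5% NP-40 at 4°C and cleared at 21,000xg for 90 min. The supernatant was quantified by TMTpro 16plex LC-MS/MS with channel sums equalised.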

Tubastatin A = compound: CN1CCc2c(c3ccccc3n2Cc2ccc(C(=O)NO)cc2)C1 [Tubastatin A]
In short: as §1

[1] = compound: CNC(=O)C1=CC=CC=C1NC2=NC(=NC=C2Cl)NC3=C(C=C(C=C3)N4CCOCC4)OC
In short: as §1

defactinib = compound: CNC(=O)c1ccc(Nc2ncc(C(F)(F)F)c(NCc3nccnc3N(C)S(C)(=O)=O)n2)cc1 [defactinib]
In short: as §1

[2] = compound: CNc1nc(-c2ccc3c(N)n[nH]c3c2)cc(N2C[C@@H](C(=O)NC3CCCCC3)CC[C@H]2C)n1
In short: as §1

encorafenib = compound: COC(=O)N[C@@H](C)CNc1nccc(-c2cn(C(C)C)nc2-c2cc(Cl)cc(NS(C)(=O)=O)c2F)n1 [encorafenib]
In short: as §1

[3] = compound: COC(=O)[C@H](CCSC)NC(=O)C1=C(C=C(C=C1)NC[C@H](CS)N)C2=CC=CC=C2
In short: as §1

alisertib = compound: COc1cc(Nc2ncc3c(n2)-c2ccc(Cl)cc2C(c2c(F)cccc2OC)=NC3)ccc1C(=O)O [alisertib]
In short: as §1

[4] = compound: COc1cc2nc(-c3cc(F)ccc3O)nc(N[C@@H]3CNC[C@H]3C(C)(C)O)c2cc1OC
In short: as §1

gefitinib = compound: COc1cc2ncnc(Nc3ccc(F)c(Cl)c3)c2cc1OCCCN1CCOCC1 [gefitinib]
In short: as §1

Measured: log2 fold change

TUBB1 (UniProt Q9H4B7)
Chain of UniProt Q9H4B7 (Q9H4B7 whole entry, looked up): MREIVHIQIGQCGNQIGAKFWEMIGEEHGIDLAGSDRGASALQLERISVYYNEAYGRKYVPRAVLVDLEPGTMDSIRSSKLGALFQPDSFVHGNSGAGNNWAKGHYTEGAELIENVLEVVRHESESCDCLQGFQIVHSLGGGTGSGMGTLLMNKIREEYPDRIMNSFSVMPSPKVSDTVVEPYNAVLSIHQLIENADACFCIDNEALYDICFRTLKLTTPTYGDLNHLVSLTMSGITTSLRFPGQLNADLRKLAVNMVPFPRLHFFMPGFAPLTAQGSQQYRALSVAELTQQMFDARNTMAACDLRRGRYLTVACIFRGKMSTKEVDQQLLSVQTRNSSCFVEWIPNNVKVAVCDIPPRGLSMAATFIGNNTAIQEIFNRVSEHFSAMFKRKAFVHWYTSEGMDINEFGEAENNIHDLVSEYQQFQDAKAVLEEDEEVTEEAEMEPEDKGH
inactive: alvocidib 0.026 | Tubastatin A -0.059 | [1] 0.021 | defactinib 0.07 | [2] -0.005 | encorafenib -0.015 | [3] 0.071 | alisertib -0.013 | [4] -0.034 | gefitinib -0.047

TMEM263 (UniProt Q8WUH6)
inactive: alvocidib 0.013 | Tubastatin A 0.266 | [1] 0.116 | defactinib 0.213 | [2] -0.013 | encorafenib 0.285 | [3] 0.154 | alisertib 0.202 | [4] 0.398 | gefitinib 0.222

TDRKH (UniProt Q9Y2W6)
inactive: alvocidib -0.017 | Tubastatin A -0.064 | [1] 0.019 | defactinib 0.033 | [2] 0.042 | encorafenib 0.007 | [3] 0.008 | alisertib -0.049 | [4] 0.04 | gefitinib 0.001

TLK2 isoform 3 (UniProt Q86UE8)
inactive: alvocidib 0.007

TMOD1 (UniProt P28289)
inactive: alvocidib 0.017 | Tubastatin A -0.081 | [1] 0.042 | defactinib 0.046 | [2] -0.009 | encorafenib -0.004 | [3] -0.002 | alisertib 0.014 | [4] 0.016 | gefitinib -0.008

TK1 (UniProt P04183)
Chain of UniProt P04183 (P04183 whole entry, looked up): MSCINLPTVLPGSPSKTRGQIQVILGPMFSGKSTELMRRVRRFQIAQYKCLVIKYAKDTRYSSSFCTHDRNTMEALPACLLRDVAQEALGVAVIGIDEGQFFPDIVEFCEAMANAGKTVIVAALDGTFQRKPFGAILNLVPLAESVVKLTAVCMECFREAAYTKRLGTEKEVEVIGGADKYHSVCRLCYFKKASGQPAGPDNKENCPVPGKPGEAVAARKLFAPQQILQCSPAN
inactive: alvocidib -0.051 | Tubastatin A 0.004 | [1] 0.006 | defactinib -0.011 | [2] 0.032 | encorafenib -0.018 | [3] -0.025 | alisertib -0.002 | [4] 0.017 | gefitinib 0.013

TOR3A (UniProt Q9H497)
Chain of UniProt Q9H497 (Q9H497 whole entry, looked up): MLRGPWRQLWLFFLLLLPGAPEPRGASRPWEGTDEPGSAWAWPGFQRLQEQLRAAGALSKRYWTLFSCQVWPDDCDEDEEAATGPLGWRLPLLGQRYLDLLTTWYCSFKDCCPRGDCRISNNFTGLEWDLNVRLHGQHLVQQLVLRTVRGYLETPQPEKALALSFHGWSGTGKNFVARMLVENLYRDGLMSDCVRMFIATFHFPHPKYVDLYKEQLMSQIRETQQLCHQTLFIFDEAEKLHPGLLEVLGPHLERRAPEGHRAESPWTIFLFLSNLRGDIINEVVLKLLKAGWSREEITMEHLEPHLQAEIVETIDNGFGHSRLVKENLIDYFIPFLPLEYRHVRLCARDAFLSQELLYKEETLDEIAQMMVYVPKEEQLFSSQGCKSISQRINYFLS
inactive: alvocidib 0.01 | Tubastatin A -0.016 | [1] 0.004 | defactinib 0.01 | [2] 0.019 | encorafenib 0.006 | [3] -0.006 | alisertib 0.032 | [4] -0.367 | gefitinib 0.018

TUBA4A (UniProt C9JQ00)
inactive: alvocidib 0.074

UBXN2B (UniProt Q14CS0)
inactive: alvocidib -0.123 | Tubastatin A -0.001 | [1] -0.046 | defactinib 0.07 | [2] -0.018 | encorafenib -0.037 | [3] 0.069 | alisertib 0.174 | [4] -0.114 | gefitinib 0.008

UCHL5 isoform 3 (UniProt Q9Y5K5)
Chain of UniProt Q9Y5K5 (Q9Y5K5 whole entry, looked up): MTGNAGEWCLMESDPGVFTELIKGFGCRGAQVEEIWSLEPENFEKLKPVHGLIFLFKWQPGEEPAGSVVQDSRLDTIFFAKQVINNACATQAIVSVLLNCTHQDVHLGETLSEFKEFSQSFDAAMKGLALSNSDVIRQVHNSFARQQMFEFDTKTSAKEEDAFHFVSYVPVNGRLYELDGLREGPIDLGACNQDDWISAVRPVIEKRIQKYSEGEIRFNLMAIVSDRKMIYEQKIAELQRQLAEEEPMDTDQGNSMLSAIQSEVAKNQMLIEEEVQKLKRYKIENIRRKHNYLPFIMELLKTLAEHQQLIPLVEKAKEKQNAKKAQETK
inactive: alvocidib -0.009 | Tubastatin A -0.063 | [1] 0.008 | defactinib -0.024 | [2] -0.011 | encorafenib -0.004 | [3] 0.088 | alisertib -0.026 | [4] -0.012 | gefitinib -0.014

TJP1 (UniProt H0Y3R8)
inactive: alvocidib 0.079

UBAP2L isoform 5 (UniProt Q14157)
inactive: alvocidib 0.019 | Tubastatin A 0.008 | [1] 0.007 | defactinib 0.016 | [2] 0.038 | encorafenib 0.041 | [3] -0.002 | alisertib 0.027 | [4] 0.022 | gefitinib -0.031

TESC (UniProt Q96BS2)
Chain of UniProt Q96BS2 (Q96BS2 whole entry, looked up): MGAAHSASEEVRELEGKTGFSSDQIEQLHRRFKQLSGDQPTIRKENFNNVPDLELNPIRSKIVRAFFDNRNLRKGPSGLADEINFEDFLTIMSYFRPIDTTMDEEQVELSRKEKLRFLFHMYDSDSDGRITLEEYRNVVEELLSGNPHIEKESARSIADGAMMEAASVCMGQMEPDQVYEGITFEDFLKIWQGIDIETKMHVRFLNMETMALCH
inactive: alvocidib -0.037 | Tubastatin A 0.022 | [1] -0.008 | defactinib -0.007 | [2] -0.034 | encorafenib 0.033 | [3] -0.037 | alisertib -0.053 | [4] -0.058 | gefitinib 0.091

UBTF (UniProt P17480)
Chain of UniProt P17480 (P17480 whole entry, looked up): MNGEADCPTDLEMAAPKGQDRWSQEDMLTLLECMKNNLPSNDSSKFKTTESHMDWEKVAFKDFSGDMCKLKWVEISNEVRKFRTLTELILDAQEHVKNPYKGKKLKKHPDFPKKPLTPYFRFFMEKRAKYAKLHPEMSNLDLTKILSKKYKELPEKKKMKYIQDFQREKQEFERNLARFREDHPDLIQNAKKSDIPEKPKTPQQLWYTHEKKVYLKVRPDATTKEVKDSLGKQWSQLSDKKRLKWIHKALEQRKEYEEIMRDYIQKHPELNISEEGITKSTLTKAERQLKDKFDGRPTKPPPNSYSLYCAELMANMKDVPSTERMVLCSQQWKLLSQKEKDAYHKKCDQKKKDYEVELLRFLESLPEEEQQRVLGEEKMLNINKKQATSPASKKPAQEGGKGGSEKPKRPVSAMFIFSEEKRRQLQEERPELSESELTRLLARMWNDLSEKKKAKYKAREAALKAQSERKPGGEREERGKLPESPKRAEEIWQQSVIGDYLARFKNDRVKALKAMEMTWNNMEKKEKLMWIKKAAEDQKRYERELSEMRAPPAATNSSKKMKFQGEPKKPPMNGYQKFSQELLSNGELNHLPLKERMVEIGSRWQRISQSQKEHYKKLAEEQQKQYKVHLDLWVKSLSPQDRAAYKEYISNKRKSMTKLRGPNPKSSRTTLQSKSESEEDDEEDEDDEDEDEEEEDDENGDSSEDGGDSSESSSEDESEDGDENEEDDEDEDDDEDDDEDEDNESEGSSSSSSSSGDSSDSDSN
inactive: alvocidib 0.026 | Tubastatin A -0.135 | [1] -0.008 | defactinib 0.007 | [2] 0.004 | encorafenib -0.002 | [3] 0.073 | alisertib 0.055 | [4] -0.018 | gefitinib 0.045

TRIM11 (UniProt Q96F44)
inactive: alvocidib -0.015 | Tubastatin A -0.021 | [1] 0.037 | defactinib 0.016 | [2] -0.007 | encorafenib 0.029 | [3] 0.053 | alisertib -0.026 | [4] -0.055 | gefitinib 0.004

UBE2D1 (UniProt P51668)
Chain of UniProt P51668 (P51668 whole entry, looked up): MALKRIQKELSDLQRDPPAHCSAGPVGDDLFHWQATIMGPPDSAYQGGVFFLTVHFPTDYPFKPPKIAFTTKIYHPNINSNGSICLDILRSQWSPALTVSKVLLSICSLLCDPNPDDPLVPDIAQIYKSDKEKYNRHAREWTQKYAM
inactive: alvocidib 0.003 | Tubastatin A -0.045 | [1] 0.06 | defactinib 0.028 | [2] -0.027 | encorafenib -0.025 | [3] -0.042 | alisertib 0.028 | [4] -0.036 | gefitinib 0.106

TUT4 (UniProt Q5TAX3)
inactive: alvocidib -0.022 | Tubastatin A -0.1 | [1] -0.001 | defactinib 0.002 | [2] 0.039 | encorafenib 0.059 | [3] 0.125 | alisertib 0.01 | [4] -0.014 | gefitinib -0.007

TTK (UniProt P33981)
active: [1] 0.616 | defactinib 0.434
inactive: alvocidib -0.004 | Tubastatin A -0.141 | [2] 0.101 | encorafenib 0.004 | [3] -0.02 | alisertib 0.078 | [4] 0.103 | gefitinib -0.102

TRAPPC9 isoform 2 (UniProt Q96Q05)
inactive: alvocidib -0.017 | Tubastatin A -0.128 | [1] 0.002 | defactinib -0.011 | [2] -0.075 | encorafenib 0.022 | [3] -0.015 | alisertib -0.036 | [4] 0.021 | gefitinib -0.017

TRIM23 (UniProt P36406)
Chain of UniProt P36406 (P36406 whole entry, looked up): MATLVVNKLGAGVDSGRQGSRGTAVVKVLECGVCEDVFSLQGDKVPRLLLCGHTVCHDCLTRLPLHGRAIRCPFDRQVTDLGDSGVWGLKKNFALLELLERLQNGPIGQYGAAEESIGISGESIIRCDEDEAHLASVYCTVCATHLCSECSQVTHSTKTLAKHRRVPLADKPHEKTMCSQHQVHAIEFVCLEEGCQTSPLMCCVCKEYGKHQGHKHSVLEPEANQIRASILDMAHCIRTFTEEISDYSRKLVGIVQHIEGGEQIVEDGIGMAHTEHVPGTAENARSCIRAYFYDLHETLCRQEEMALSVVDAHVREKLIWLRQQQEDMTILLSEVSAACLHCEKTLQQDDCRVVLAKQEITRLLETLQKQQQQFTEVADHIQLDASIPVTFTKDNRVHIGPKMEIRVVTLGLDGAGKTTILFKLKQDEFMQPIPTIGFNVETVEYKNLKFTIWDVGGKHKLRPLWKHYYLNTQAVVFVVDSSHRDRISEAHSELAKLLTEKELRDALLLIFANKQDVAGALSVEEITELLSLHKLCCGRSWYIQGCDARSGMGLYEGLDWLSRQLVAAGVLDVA
inactive: alvocidib -0.071 | Tubastatin A 0.023 | [1] 0.017 | defactinib -0.008 | [2] 0.354 | encorafenib -0.063 | [3] 0.06 | alisertib -0.014 | [4] 0.154 | gefitinib 0.057

TDRD3 isoform 3 (UniProt Q9H7E2)
inactive: alvocidib 0.043 | Tubastatin A -0.08 | [1] 0.025 | defactinib 0.033 | [2] 0.097 | encorafenib -0.006 | [3] -0.029 | alisertib -0.084 | [4] -0.042 | gefitinib 0.297

UBE2H (UniProt P62256)
Chain of UniProt P62256 (P62256 whole entry, looked up): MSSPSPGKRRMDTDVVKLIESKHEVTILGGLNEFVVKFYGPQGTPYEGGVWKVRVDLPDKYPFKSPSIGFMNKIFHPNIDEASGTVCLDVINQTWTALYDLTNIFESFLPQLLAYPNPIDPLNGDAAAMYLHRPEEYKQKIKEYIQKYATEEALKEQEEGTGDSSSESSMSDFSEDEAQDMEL
inactive: alvocidib 0.11 | Tubastatin A 0.076 | [1] -0.03 | defactinib 0.025 | [2] -0.061 | encorafenib 0.001 | [3] -0.01 | alisertib 0.004 | [4] -0.029 | gefitinib 0.044

TPM3 (UniProt P06753)
Chain of UniProt P06753 (P06753 whole entry, looked up): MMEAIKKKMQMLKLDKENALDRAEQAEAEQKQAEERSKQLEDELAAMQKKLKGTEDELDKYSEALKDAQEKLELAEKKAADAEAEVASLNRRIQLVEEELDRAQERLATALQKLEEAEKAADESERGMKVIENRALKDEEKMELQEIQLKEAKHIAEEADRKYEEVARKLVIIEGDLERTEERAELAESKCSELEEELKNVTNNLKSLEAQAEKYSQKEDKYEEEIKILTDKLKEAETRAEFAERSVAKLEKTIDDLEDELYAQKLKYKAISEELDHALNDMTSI
inactive: alvocidib 0.048 | Tubastatin A 0.049 | [1] -0.015 | defactinib 0.044 | [2] -0.003 | encorafenib -0.048 | [3] -0.02 | alisertib -0.007 | [4] 0 | gefitinib 0.008

TBL2 (UniProt Q9Y4P3)
Chain of UniProt Q9Y4P3 (Q9Y4P3 whole entry, looked up): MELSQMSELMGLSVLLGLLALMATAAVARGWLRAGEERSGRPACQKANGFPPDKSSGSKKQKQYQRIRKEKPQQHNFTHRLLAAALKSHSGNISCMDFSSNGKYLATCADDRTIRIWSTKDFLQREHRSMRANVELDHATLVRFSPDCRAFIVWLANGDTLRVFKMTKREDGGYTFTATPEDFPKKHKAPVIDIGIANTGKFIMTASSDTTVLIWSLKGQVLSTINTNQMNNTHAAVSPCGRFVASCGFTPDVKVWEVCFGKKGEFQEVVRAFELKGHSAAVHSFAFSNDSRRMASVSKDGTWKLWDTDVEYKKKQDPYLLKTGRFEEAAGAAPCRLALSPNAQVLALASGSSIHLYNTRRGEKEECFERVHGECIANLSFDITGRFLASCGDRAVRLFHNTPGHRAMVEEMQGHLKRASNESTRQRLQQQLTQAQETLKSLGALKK
inactive: alvocidib 0.018 | Tubastatin A -0.007 | [1] 0.023 | defactinib 0.039 | [2] -0.003 | encorafenib 0.057 | [3] -0.036 | alisertib 0.008 | [4] 0.055 | gefitinib -0.018

TBC1D2B (UniProt Q9UPU7)
inactive: alvocidib -0.023 | Tubastatin A -0.157 | [1] 0.038 | defactinib 0.04 | [2] -0.047 | encorafenib 0.03 | [3] 0.063 | alisertib 0.011 | [4] 0.103 | gefitinib -0.001

TIMM44 (UniProt O43615)
Chain of UniProt O43615 (O43615 whole entry, looked up): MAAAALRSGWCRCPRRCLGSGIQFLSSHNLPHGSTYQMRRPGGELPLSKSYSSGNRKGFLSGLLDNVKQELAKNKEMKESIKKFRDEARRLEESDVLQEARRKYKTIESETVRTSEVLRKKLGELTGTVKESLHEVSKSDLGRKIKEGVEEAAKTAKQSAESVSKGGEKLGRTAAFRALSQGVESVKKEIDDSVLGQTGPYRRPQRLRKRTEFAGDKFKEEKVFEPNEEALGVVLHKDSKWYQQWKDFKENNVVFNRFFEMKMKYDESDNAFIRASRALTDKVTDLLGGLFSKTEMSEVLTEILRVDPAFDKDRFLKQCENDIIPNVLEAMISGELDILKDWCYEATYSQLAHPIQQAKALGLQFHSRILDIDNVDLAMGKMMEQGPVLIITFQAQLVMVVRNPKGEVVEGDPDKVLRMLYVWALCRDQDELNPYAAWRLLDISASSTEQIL
inactive: alvocidib 0.001 | Tubastatin A 0.083 | [1] 0.039 | defactinib 0.018 | [2] -0.017 | encorafenib 0.056 | [3] 0.08 | alisertib 0.082 | [4] -0.04 | gefitinib 0.017

UBP1 (UniProt Q9NZI7)
inactive: alvocidib 0.049 | Tubastatin A -0.121 | [1] 0.058 | defactinib 0.077 | [2] 0.002 | encorafenib 0.115 | [3] 0.019 | alisertib 0.059 | [4] -0.011 | gefitinib -0.073

TOE1 (UniProt Q96GM8)
inactive: alvocidib -0.01 | Tubastatin A -0.136 | [1] 0.027 | defactinib 0.019 | [2] -0.044 | encorafenib -0.034 | [3] 0.165 | alisertib -0.041 | [4] -0.011 | gefitinib -0.047

TPM3 isoform 2 (UniProt P06753)
inactive: alvocidib 0.03 | Tubastatin A 0.033 | [1] -0.012 | defactinib 0 | [2] -0.144 | encorafenib 0 | [3] -0.071 | alisertib 0 | [4] -0.024 | gefitinib 0.059

TBCE (UniProt Q15813)
active: [3] 0.265
inactive: alvocidib -0.008 | Tubastatin A -0.162 | [1] -0.026 | defactinib 0.031 | [2] -0.028 | encorafenib -0.008 | alisertib -0.008 | [4] -0.006 | gefitinib -0.006

TTL (UniProt Q8NG68)
Chain of UniProt Q8NG68 (Q8NG68 whole entry, looked up): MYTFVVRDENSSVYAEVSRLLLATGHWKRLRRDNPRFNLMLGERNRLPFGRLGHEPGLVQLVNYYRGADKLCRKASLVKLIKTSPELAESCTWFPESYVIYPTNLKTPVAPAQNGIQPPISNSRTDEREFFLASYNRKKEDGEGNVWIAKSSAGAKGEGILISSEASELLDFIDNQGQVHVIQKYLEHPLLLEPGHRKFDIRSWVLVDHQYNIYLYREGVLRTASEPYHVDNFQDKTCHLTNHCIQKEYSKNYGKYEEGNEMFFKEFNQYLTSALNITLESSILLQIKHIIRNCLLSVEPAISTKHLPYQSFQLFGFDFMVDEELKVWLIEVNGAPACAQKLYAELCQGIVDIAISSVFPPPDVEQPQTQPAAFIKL
inactive: alvocidib 0.112 | Tubastatin A -0.143 | [1] 0.015 | defactinib -0.065 | [2] 0.001 | encorafenib 0.079 | [3] 0.144 | alisertib -0.027 | [4] 0.019 | gefitinib 0.112

TRIP12 isoform 2 (UniProt Q14669)
inactive: alvocidib 0.018 | Tubastatin A -0.035 | [1] 0.002 | defactinib 0.045 | [2] -0.17 | encorafenib 0.049 | [3] -0.018 | alisertib 0.019 | [4] -0.122 | gefitinib 0.005
